Tau fibril FP: inhibitors of human tau fibril formation; P10636; K18 P301L tau heparin fibrillization, Alexa594 FP, 6 h; Potency, µM (top dose mostly 57.7 µM), for inactives: top-dose activity, negative = inhibition, actives largely listed as inhibitors; hit rate 0.39% among 280,000; further: potency means the concentration at half of the fitted maximal effect; nearly all actives have a fitted effect of over 55% in size
Target sequence (P10636 561-689 P618L limits assumed): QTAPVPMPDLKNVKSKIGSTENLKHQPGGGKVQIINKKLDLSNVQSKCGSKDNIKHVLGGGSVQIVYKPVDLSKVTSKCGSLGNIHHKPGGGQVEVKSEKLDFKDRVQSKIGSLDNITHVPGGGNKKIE
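K18 P301L tau (15 uM unlabeled/0.24 uM Alexa 594-labeled, final) + compound + heparin 20 uM final; 100 mM NaOAc pH 7; 6 hr 37 C; ThT 30 uM final added, 1 hr RT; FP ex 555/em 632 nm.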
G9a block: G9a (human) methyltransferase inhibition. Potency, µM (top dose mostly 102 µM), inactives show at the highest dose activity, negative = inhibition, actives largely listed as inhibitors. hit rate 8.8% among 350,000. G9a H3K9 monomethylation, AlphaScreen, 2 h; further: potency means the concentration at half of the fitted maximal effect; nearly all actives have a fitted effect of over 75% in size
Target sequence (Q96KQ7 913-1193 limits assumed): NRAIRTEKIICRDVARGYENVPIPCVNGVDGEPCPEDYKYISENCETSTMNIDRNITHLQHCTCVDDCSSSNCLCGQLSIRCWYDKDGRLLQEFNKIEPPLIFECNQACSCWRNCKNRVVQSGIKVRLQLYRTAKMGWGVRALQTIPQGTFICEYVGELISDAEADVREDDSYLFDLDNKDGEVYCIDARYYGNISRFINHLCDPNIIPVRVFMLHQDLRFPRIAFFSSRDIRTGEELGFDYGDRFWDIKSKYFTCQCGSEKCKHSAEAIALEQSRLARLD
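Signal arises when biotinylated H3K9 peptide, once monomethylated, bridges streptavidin donor and antibody-captured acceptor beads. Enzyme at 20 nM was preincubated 15 min with test compounds; peptide 500 nM and SAM 20 uM then reacted for 2 h.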
Tau ThT inhib: inhibitors of human tau fibril formation, thioflavin T binding; P10636; recombinant tau K18 P301L, heparin-induced fibrillization, ThT fluorescence; Potency, µM (titrated, usually from 57.4 µM), without a hit: at the top dose activity, negative = inhibition, usual class: inhibitors; hit rate 2.1% among 270,000; further: potency means the concentration at half of the fitted maximal effect; nearly all actives have a fitted effect of over 55% in size
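Recombinant human tau K18 fragment […] carrying P301L, 15 uM unlabeled plus 0.24 uM Alexa 594-labeled, was fibrillized with 20 uM heparin in 100 mM sodium acetate pH 7 for 6 hr at 37 C; 30 uM ThT fluorescence read after 1 hr.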
Sfp PPTase inh: inhibitors of Bacillus subtilis Sfp phosphopantetheinyl transferase; Q9F4F7; Biochemical Sfp PPTase activity, qHTS; Potency, µM, for the others: largest response in the series, negative = inhibition, actives largely listed as inhibitors; hit rate 3.5% among 310,000;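 further: the enzyme is Sfp with the accession as filed and its product quenches rhodamine fluorescence; potency means the concentration at half of the fitted maximal effect; 0% = enzyme reaction without inhibitor and -100% = no enzyme wells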
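With Hepes-Na pH 7.6 buffer containing 10 mM MgCl2, Sfp (15 nM) modified BHQ-2-YbbR (12.5 uM) using rhodamine-CoA (5 uM). Two reads 30 minutes apart at 525/598 nm yielded each well's rate.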
Coupling enz: inhibits coupling enzyme system, counter-screen for aldolase hits; coupling enzyme system counterscreen, AmpLite Red fluorescence; activity change, negative = inhibition, % at 58.2 µM, hits read low; hit rate 0.67% among 290,000; in the data active means activity change below about -30%
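Fluorescence at 525 nm excitation and 598 nm emission measured inhibition of the coupled detection system without aldolase. Compounds (at 57.5 uM final) were preincubated 10 min at room temperature with coupling enzyme reagent before a 20 min substrate/AmpLite Red step.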
Tau fluor counter: counter-screen for tau fibril formation inhibitors. tau K18 P301L (four-repeat tau fragment) Alexa594 fluorescence, heparin fibrillization. Potency, µM (doses to about 57.7 µM), inactives show at the highest dose activity change, negative = decrease. hit rate 0.93% among 280,000. AID 1463; further: potency means the concentration at half of the fitted maximal effect; nearly all actives have a fitted effect of over 55% in size
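Human K18 P301L tau (15 uM unlabeled plus 0.24 uM Alexa 594-labeled, final) in 100 mM sodium acetate pH 7 was mixed with compound and 20 uM heparin and incubated 6 hr at 37 C.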
An asterisk follows results filed as active; ? = inconclusive; / = no result shown; [ ] = dose if it differs, or a comment. Compounds with a hit are over-represented: about 11% of the library has one in this group of screens. Unless noted, the call rests on the fitted dose curve; in most records, active means well fitted curve in the direction sought with a large enough effect; inconclusive means small, poorly fitted or top-dose-only effect, or another doubt; inactive means no such curve, though single readings can be large; an effect the other way counts as inactive or inconclusive. Unless noted, on the % scale 0 is the no-effect control and ±100 the full control effect.

SMILES	Tau fibril FP	G9a block	Tau ThT inhib	Sfp PPTase inh	Coupling enz	Tau fluor counter
CCOCCCn1c(=S)[nH]c2cc(C(=O)NCC(OC)OC)ccc2c1=O	5%	25µM*	-3%	-16%	3	-6%
CCOc1ccccc1C(=O)NCC(=O)OCCOc1cccc(Cl)c1	/	/	/	-5%	-2	/
Cc1cnc(CNc2ncncc2-c2ccccc2C(F)(F)F)cn1	6%	/	7%	71µM*	4	1%
OCCN(Cc1ccccc1)Cc1ccc(F)c(F)c1	-8%	?	-4%	2%	-1	-4%
COC(=O)c1c(-c2ccccc2)csc1NC(=O)C1CC=CCC1C(=O)O (centres undefined)	3%	45µM*	-13%	-6%	17	5%
COC(=O)c1c(NC(C)=O)sc2c1CCN(Cc1ccccc1)C2	/	/	/	-7%	0	/
O=C(Nc1nccs1)[C@@H]1CCCN1S(=O)(=O)c1ccccc1F	/	40µM*	/	/	/	/
N=C1/C(=C/c2cccn2Cc2ccc(Cl)cc2)C(=O)N=C2SC=CN12	-14%	7%	?	40µM*	-1	-22%
CN1CCN(NC(=O)CN2C(=O)/C(=C/c3c(Cl)cccc3Cl)SC2=S)CC1	-6%	56µM*	?	-18%	4	-13%
COc1ccccc1NC(=S)NNC(=O)c1ccccc1Br	6%	35µM*	-14%	-9%	-2	3%
CCc1ccc2nc(N(CCCN(C)C)C(=O)c3ccc(S(=O)(=O)N4CCc5ccccc5C4)cc3)sc2c1	/	/	/	63µM*	/	/
CCn1c2ccccc2c2cc(NC(=O)N3CCOCC3)ccc21	9%	?	?	-3%	-5	-29%
CCS(=O)(=O)N1CC(=O)N(c2cccc(C)c2C)C(C)(C(=O)NC2CCCCC2)C1 (centres undefined)	-4%	2%[59 µM]	-4%	/	/	-6%
CCOc1cc(/C=N/n2c(COc3ccccc3)n[nH]c2=S)ccc1O	/	4.5µM*	/	-12%	3	/
O=C(CSc1ccc2nnc(-c3cccc(F)c3)n2n1)NCC1CCCO1 (centres undefined)	-5%	5µM*	-12%	?	2	-11%
CCOc1ccc(C2CC(=O)NC(NC(=O)c3cccc(Cl)c3)=N2)cc1 (centres undefined)	-2%	0%[59 µM]	10%	/	/	-7%
COc1ccc(Br)cc1/C=N/Nc1cccc(C(=O)O)c1	0%	10µM*	?	7%	6	-25%
O=C(Cn1c(=O)oc2cc(S(=O)(=O)N3CCCCCC3)ccc21)Nc1ccc(F)cc1F	-9%	5%[59 µM]	13%	/	/	6%
CCCCc1ccc(NC(=O)CSc2nc(=O)n(CCN(CC)CC)c3c2CCC3)cc1	/	50µM*	/	/	/	/
COCCNC(=O)CSCc1cc(C)cc(C)c1	2%	26%	0%	11%	0	2%
Cc1ccc(C)c(NC2CCCCC2NS(=O)(=O)c2ccccc2)c1 (centres undefined)	/	/	/	-3%	/	/
COC/C=C/C1=CC2=CC(=O)C(C)(OC(=O)C3CCCC3)C(=O)C2=CO1 (centres undefined)	10µM*	?	25µM*	79µM*	3	?
CCOc1cc(C2c3c(n[nH]c3C)C(=O)N2c2ccc(C)cc2)ccc1O (centres undefined)	-1%	8%[12.7 µM]	1%	-8%	2	-2%
CCc1ccc(OCc2n[nH]c(=S)n2Cc2ccccc2)cc1	?	-26%	0%	4%	4	18%[2.34 µM]

Compound activity as filed in PubChem BioAssay.
